In PubChem BioAssay (EPA / NIEHS):
Records with an inconclusive call do not appear. The source made the active and inactive calls. How the source made its calls: active means hit-call score of the fitted dose curve at least 0.9, where 1 is the maximum; inconclusive means response in the unintended direction; inactive means score below 0.9.

Assays:
[1] = target: rat Vasopressin 1 Receptor (V1), Avpr1a (gene 25107) (UniProt P30560); experiment: NVS_GPCR_rV1: NovaScreen (NVS) G Protein-Coupled Receptor Assay for rat Vasopressin 1 Receptor (V1) (AID 2283316)
Method in brief: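 Concentration-response up to 50 uM for chemicals passing a threshold such as 30% inhibition in an initial duplicate 25 uM screen. Displacement of radioligand from rat liver membranes measured after 1.5 h by filtration and scintillation.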

[2] = target: Voltage-dependent N-type calcium channel subunit alpha-1B (Rattus norvegicus) (UniProt Q02294); experiment: NVS_IC_rCaChN: NovaScreen (NVS) Ion Channel Assay for rat Calcium Channel, Type N (CaChN) (AID 2283317)

rat Vasopressin 1 Receptor (V1), Avpr1a (gene 25107), sequence (P30560 whole entry, looked up): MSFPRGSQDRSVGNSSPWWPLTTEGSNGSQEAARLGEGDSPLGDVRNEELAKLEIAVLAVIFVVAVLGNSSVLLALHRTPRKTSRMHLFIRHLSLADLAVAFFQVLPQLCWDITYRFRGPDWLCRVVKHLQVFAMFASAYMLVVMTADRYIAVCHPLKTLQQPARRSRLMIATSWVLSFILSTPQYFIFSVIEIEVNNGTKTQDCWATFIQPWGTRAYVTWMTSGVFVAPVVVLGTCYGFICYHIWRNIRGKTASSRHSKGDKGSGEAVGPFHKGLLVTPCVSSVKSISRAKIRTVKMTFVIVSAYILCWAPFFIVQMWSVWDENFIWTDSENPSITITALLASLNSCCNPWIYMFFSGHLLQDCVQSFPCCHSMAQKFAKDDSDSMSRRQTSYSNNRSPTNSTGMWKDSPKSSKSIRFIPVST

Structure (SMILES) | AC50 [1] | outcome [2]
COc1cc(OC)nc(NC(=O)NS(=O)(=O)c2ncccc2OCC(F)(F)F)n1 | 16.4 µM (active) | 
CCCCC(C#N)(Cn1cncn1)c1ccc(Cl)cc1 (stereo not drawn) | 1.98 µM (active) | 
N#Cc1c[nH]cc1-c1cccc2c1OC(F)(F)O2 |  | inactive
